According to PubChem BioAssay (EPA / NIEHS):
Where “and” joins values, the source holds several entries; their conditions need not be identical. Equal entries are not always repeated. Where a structure was tested more than once in an assay, its records may differ in their call. Calls of active or inactive are those of the source. Rule for the calls: active = hit-call score of the fitted dose curve at least 0.9, where 1 is the maximum; inactive = score below 0.9.

Each compound was assayed against X-box-binding protein 1 (Homo sapiens) (UniProt P17861) (assay: ATG_Xbp1_CIS: Attagene CIS-FACTORIAL HepG2 Assay for human X-box Binding Protein 1 (XBP1) (AID 2282972)). Details: HepG2 XBP1 cis-element reporter, Attagene multiplex; actives raise or lower the signal.
Description: ATG_CIS is a cell-based, multiplexed-readout assay that uses HepG2, a human liver cell line, with measurements taken at 24 hours after chemical dosing in a 24-well plate.ATG_Xbp1_CIS is one of 52 assay component(s) measured or calculated from the ATG_CIS assay. It is designed to make measurements of mRNA induction, a form of inducible reporter, as detected with fluorescence intensity signals by Reverse transcription polymerase chain reaction (RT-PCR) and Capillary electrophoresis technology.Data from the assay component ATG_Xbp1_CIS was analyzed into 1 assay endpoint. This assay endpoint, ATG_Xbp1_CIS, was analyzed with bidirectional fitting relative to DMSO as the negative control and baseline of activity. Using a type of inducible reporter, measures of mRNA for gain or loss-of-signal activity can be used to understand the reporter gene at the transcription factor-level as they relate to the gene XBP1. Furthermore, this assay endpoint can be referred to as a primary readout, because this assay has produced multiple assay endpoints where this one serves a reporter gene function. To generalize the intended target to other relatable targets, this assay endpoint is annotated to the dna binding intended target family, where the subfamily is basic leucine zipper.
Human liver HepG2 cells are transiently transfected with multiple reporter transcription units (MRTUs) in 6-well plates using FuGene 6 reagent (Roche; 3 ml FuGene/1 mg DNA). The MRTU constructs are regulated by a cis-regulating element (promoter). […] A major difference between the CIS and TRANS system is that in CIS activities of endogenous TFs are measured, whereas the TRANS assay evaluates changes in activities of exogenous, chimeric NR-Gal4 proteins. […] At the end of 24 hour incubation, total RNA was isolated using TriZol reagent (Invitrogen). The isolated RNA is then reverse-transcribed using oligo(dT) primer and Mo-MLV reverse transcriptase (Invitrogen) with DNAse I (Ambion) treatment for 30 min. The one-tenth of the produced cDNA was amplified by PCR using Taq DNA polymerase (Invitrogen) and two reporter sequence-specific primers. The PCR products were fluorescently labeled by primer extension with 6-arboxyfluorescein (6-FAM) 5'-labeled reporter sequence-specific primer (2 min at 95 C, 20 s at 68 C and 10 min at 72 C) and these products were digested with 5U of HpaI (New England Biolabs) for 2h at 37 C. The fragments were purified using Qiaquick PCR columns (Qiagen), analyzed on an ABI 3130xL genetic analyzer (Applied Biosystems) with peak positions identified by using a set of X-rhodamine (ROX)-labeled MapMarker1000 molecular weight standards (BioVentures). The raw capillary electrophoresis data was processed using Attagraph software (Attagene).

Sequence of X-box-binding protein 1 (Homo sapiens) (P17861 whole entry, looked up): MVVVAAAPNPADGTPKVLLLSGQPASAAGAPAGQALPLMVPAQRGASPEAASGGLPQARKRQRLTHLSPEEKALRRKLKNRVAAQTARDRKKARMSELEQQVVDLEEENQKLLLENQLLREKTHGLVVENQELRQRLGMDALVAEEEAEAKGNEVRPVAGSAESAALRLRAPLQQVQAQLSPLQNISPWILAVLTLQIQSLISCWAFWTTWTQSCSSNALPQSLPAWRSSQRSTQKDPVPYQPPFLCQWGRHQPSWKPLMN

Structure (SMILES)	outcome	AC50
CCCSC(=O)N(CCC)CCC	inactive	
Brc1ccc(Oc2ccccc2)cc1	inactive	
CCCCC(CC)COC(=O)c1ccc(C(=O)OCC(CC)CCCC)c(C(=O)OCC(CC)CCCC)c1 (stereo not given)	inactive	
CC(C)(C)OOC(C)(C)CCC(C)(C)OOC(C)(C)C	inactive	
O=C1CCCO1	inactive	
OCCCl	inactive	
c1ccc(NNc2ccccc2)cc1	inactive	
CC(C)(C)C(O)(CCc1ccc(Cl)cc1)Cn1cncn1 (stereo not given)	inactive	
COc1cc(C=O)cc2c1[C@H](COC(N)=O)[C@]1(OC(C)=O)ON2C[C@H]2[C@@H]1N2C(C)=O		33.4 µM (active)
Cc1cc(N=Nc2ccccc2C)ccc1N		19.3 µM (active)
N#CC(Br)(Br)C(N)=O	inactive	
CN(C)C(=O)Nc1ccc(Cl)cc1	inactive	
C[C@]12C=CC3=C4CCC(=O)C=C4CC[C@H]3[C@@H]1CC[C@@H]2O	inactive	134 µM (active) and 10.7 µM (active)
CC(C)N(Cc1ccccc1)C(=O)C(C)(C)C	inactive	
c1ccc2c(c1)-c1cccc3cccc-2c13	inactive	
COP(=S)(OC)SCN1C(=O)c2ccccc2C1=O	inactive	
c1ccc2c(c1)oc1ccccc12	inactive	
CCCCCCCCOC(=O)c1ccc(C(=O)OCCCCCCCC)c(C(=O)OCCCCCCCC)c1	inactive	
CCCCOC(=O)c1ccccc1C(=O)OCc1ccccc1	inactive	
Cc1ccc(N)c(N)c1	inactive	

Structure (SMILES)	outcome	AC50
[O-][Cl+]O	inactive	
c1ccc(N=Nc2ccccc2)cc1	inactive	
C1=Cc2cccc3cccc1c23	inactive	
Clc1ccccc1Cl	inactive	
COC(=O)c1ccccc1N	inactive	
CCC(C)c1ccc(O)cc1 (stereo not given)		51.8 µM (active)
O=[N+]([O-])C(Br)(CO)CO		145 µM (active)
ClC1=C(Cl)C2(Cl)C3C(Cl)C=CC3C1(Cl)C2(Cl)Cl (stereo not given)	inactive	
O=C(O)C1C2CCC(O2)C1C(=O)O (stereo not given)		100 µM (active)
CO[C@@H]1[C@H](OC(=O)NC(=O)CCl)CC[C@]2(CO2)[C@H]1[C@@]1(C)O[C@@H]1CC=C(C)C		30.9 µM (active)
CC(C)(C)OOC(=O)c1ccccc1		150 µM (active)
O=P(OCCCl)(OCCCl)OCCCl	inactive	
Clc1ccc(C(c2ccc(Cl)cc2)C(Cl)(Cl)Cl)cc1	inactive	
CC(O)CCO (stereo not given)	inactive	
CCOc1cccc(C2(N3CCN(c4ccccc4)CC3)CCC(C)CC2)c1 (stereo not given)	inactive	
ClC1=C(Cl)[C@]2(Cl)[C@H]3[C@H]([C@@H]4C=C[C@H]3C4)[C@@]1(Cl)C2(Cl)Cl		33.4 µM (active)
Cc1ccc(N=C=O)cc1N=C=O	inactive	
Nc1ccc(Oc2ccc(N)cc2)cc1	inactive	
CCCCCCCCn1sccc1=O		16.5 µM (active)
